Measurements from PubChem BioAssay (EPA / NIEHS).
Inconclusive results are not listed. Calls of active or inactive are those of the source. How the source made its calls: active means hit-call score of the fitted dose curve at least 0.9, where 1 is the maximum; inconclusive means response in the unintended direction; inactive means score below 0.9.

Experiment: ACEA_AR_agonist_AUC_viability: ACEA Biosciences xCELLigence Real-Time Cell Analysis on Androgen Receptor Agonism for Viability (AID 2283775);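 on AC50: viability read 80 hours after compound addition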
Procedure, shortened: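 22Rv1 cells; impedance growth kinetics; 8-pt 1:4 dilutions from 100 uM top final, ≤0.5% DMSO; n = 2; 80 h read; AUC viability, loss-of-signal vs DMSO.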

Row | Compound | outcome | AC50
1 | O=c1ccc2ccccc2o1 | inactive | 
2 | CCCCCCCCCCCCO | inactive | 
3 | O=c1[nH]sc2ccccc12 |  | 14.1 µM (active)
4 | O=C(O)c1ccccc1-n1cc(C(=O)O)c(=O)c2cc(Nc3c(F)cc(F)cc3Cl)c(Cl)cc21 | inactive | 
5 | CCCCOC(=O)CC(CC(=O)OCCCC)(OC(C)=O)C(=O)OCCCC | inactive | 
6 | CCCCCCCCOc1ccc(C(=O)c2ccccc2)c(O)c1 |  | 68.2 µM (active)
7 | CCN(Cc1cccnc1)C(=O)c1cccc(Cl)c1[C@]1(C)C(=O)N(Cc2ccc(OC)cc2OC)c2ccc(Cl)cc21 |  | 23.8 µM (active)
8 | O=C(OCCCCCCOC(=O)c1ccccc1)c1ccccc1 |  | 74 µM (active)
9 | CN1C(=O)N(c2ccccc2Br)Cc2cnc(Nc3ccc4c(c3)OCC(CO)O4)nc21 (centres undefined) |  | 20.5 µM (active)
10 | CN1C(=O)CC[C@H]1c1cccnc1 | inactive | 
11 | Cc1cccc2ccccc12 | inactive | 
12 | c1ccc2n[nH]nc2c1 | inactive | 
13 | CC(C)(O)c1ccc(CNC(=O)c2cccnc2Oc2ccc3nonc3c2)cc1 | inactive | 
14 | Cc1cc(F)ccc1-c1cc(N2CC[C@@H](O)[C@H]2CO)ncc1N(C)C(=O)C(C)(C)c1cc(C(F)(F)F)cc(C(F)(F)F)c1 |  | 8.51 µM (active)
15 | Clc1ccccc1C(c1ccccc1)(c1ccccc1)n1ccnc1 |  | 16.9 µM (active)
16 | Cc1occc1C(=O)Nc1ccc(C(=O)N2CCC(F)(F)/C(=C\C(=O)N3CCC(N4CCCCC4)CC3)c3ccccc32)cc1 |  | 31.2 µM (active)
17 | CN(C)C(=O)C1(N2CCCCC2)CCN(CC[C@@]2(c3ccc(Cl)c(Cl)c3)CN(C(=O)c3ccccc3)CCO2)CC1 |  | 10.5 µM (active)
18 | CCCCCCCCCC(=O)O | inactive | 
19 | Cc1cc2c(cc1C(F)(F)F)N(C(=O)Nc1ccc(Oc3cccnc3C)nc1)CC2 |  | 17.1 µM (active)
20 | O=CCCCC=O |  | 35.2 µM (active)
21 | c1ccc(C[n+]2cccc3ccccc32)cc1 |  | 50 µM (active)
22 | O=C(O)Cn1c(=O)n(Cc2ccc(Br)cc2F)c(=O)c2ccc(Cl)cc21 | inactive | 
23 | Cc1ccc2oc(CN(Cc3ccccc3)C(=O)Nc3c(F)cc(F)cc3F)c(-c3ccc(Cl)cc3)c2c1 |  | 9.77 µM (active)
24 | NC(=O)c1nc(-c2cccc(-c3cc(F)ccc3OCC(F)(F)C(F)(F)F)c2)n[nH]1 |  | 24.6 µM (active)
25 | CC[C@@H]1C[C@H](N(Cc2cc(C(F)(F)F)cc(C(F)(F)F)c2)C(C)=O)c2cc(C(F)(F)F)ccc2N1C(=O)OC(C)C | inactive | 
26 | CCCCOC(=O)c1ccc(O)cc1 |  | 69.5 µM (active)
27 | COc1cccc([C@H](O)C2CCN(CCc3ccc(F)cc3)CC2)c1OC |  | 50 µM (active)

Experiment: ACEA_AR_antagonist_AUC_viability: ACEA Biosciences xCELLigence Real-Time Cell Analysis on Androgen Receptor Antagonism for Viability (AID 2283776);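 further: 22Rv1 human prostate cancer cells growing on impedance electrode plates; area under impedance growth curve at 80 h after dosing as viability; hits lower the growth signal relative to DMSO meaning cytotoxicity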
Procedure, shortened: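 Viability endpoint from label-free cell-index monitoring: 22Rv1 cultures treated with an eight-point 1:4 dilution series starting at 100 uM final, AUC at 80 h fitted against DMSO.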

Row | Compound | outcome | AC50
28 | O=c1ccc2ccccc2o1 | inactive | 
29 | CCCCCCCCCCCCO | inactive | 
30 | O=c1[nH]sc2ccccc12 |  | 7.87 µM (active)
31 | CC(O)CC(C)(C)O (centres undefined) | inactive | 
32 | CCCCCCCCCCCC[N+](C)(C)C |  | 9.45 µM (active)
33 | O=C(O)c1ccccc1-n1cc(C(=O)O)c(=O)c2cc(Nc3c(F)cc(F)cc3Cl)c(Cl)cc21 | inactive | 
34 | CCCCOC(=O)CC(CC(=O)OCCCC)(OC(C)=O)C(=O)OCCCC | inactive | 
35 | CC1(C)NC(=O)N(c2ccc([N+](=O)[O-])c(C(F)(F)F)c2)C1=O |  | 68.9 µM (active)
36 | CCCCCCCCOc1ccc(C(=O)c2ccccc2)c(O)c1 |  | 13.7 µM (active)
37 | CCN(Cc1cccnc1)C(=O)c1cccc(Cl)c1[C@]1(C)C(=O)N(Cc2ccc(OC)cc2OC)c2ccc(Cl)cc21 |  | 20.7 µM (active)
38 | Oc1ccc2ccccc2c1 | inactive | 
39 | O=C(OCCCCCCOC(=O)c1ccccc1)c1ccccc1 |  | 71.5 µM (active)
40 | CN1C(=O)N(c2ccccc2Br)Cc2cnc(Nc3ccc4c(c3)OCC(CO)O4)nc21 (centres undefined) |  | 12.7 µM (active)
41 | CCCCCCCCN(C)CCCCCCCC | inactive | 
42 | CN1C(=O)CC[C@H]1c1cccnc1 | inactive | 
43 | Cc1cccc2ccccc12 | inactive | 
44 | c1ccc2ccccc2c1 | inactive | 
45 | c1ccc2n[nH]nc2c1 | inactive | 
46 | CC(C)(O)c1ccc(CNC(=O)c2cccnc2Oc2ccc3nonc3c2)cc1 | inactive | 

Row | Compound | outcome | AC50
47 | Cc1cc(F)ccc1-c1cc(N2CC[C@@H](O)[C@H]2CO)ncc1N(C)C(=O)C(C)(C)c1cc(C(F)(F)F)cc(C(F)(F)F)c1 |  | 10.1 µM (active)
48 | COCC(C)OCC(C)OCC(C)O (centres undefined) | inactive | 
49 | Clc1ccccc1C(c1ccccc1)(c1ccccc1)n1ccnc1 |  | 14.7 µM (active)
50 | CCCCCCCC[Si](OCC)(OCC)OCC | inactive | 
51 | Cc1occc1C(=O)Nc1ccc(C(=O)N2CCC(F)(F)/C(=C\C(=O)N3CCC(N4CCCCC4)CC3)c3ccccc32)cc1 |  | 41.1 µM (active)
52 | CN(C)C(=O)C1(N2CCCCC2)CCN(CC[C@@]2(c3ccc(Cl)c(Cl)c3)CN(C(=O)c3ccccc3)CCO2)CC1 |  | 11.5 µM (active)
53 | CCCCCCCCCC(=O)O | inactive | 
54 | Cc1cc2c(cc1C(F)(F)F)N(C(=O)Nc1ccc(Oc3cccnc3C)nc1)CC2 |  | 15.1 µM (active)
55 | O=CCCCC=O |  | 23.3 µM (active)
56 | c1ccc(C[n+]2cccc3ccccc32)cc1 |  | 82.3 µM (active)
57 | O=C(O)Cn1c(=O)n(Cc2ccc(Br)cc2F)c(=O)c2ccc(Cl)cc21 | inactive | 
58 | Cc1ccc2oc(CN(Cc3ccccc3)C(=O)Nc3c(F)cc(F)cc3F)c(-c3ccc(Cl)cc3)c2c1 |  | 14.1 µM (active)
59 | NC(=O)c1nc(-c2cccc(-c3cc(F)ccc3OCC(F)(F)C(F)(F)F)c2)n[nH]1 |  | 19.3 µM (active)
60 | Cc1cn([C@H]2C[C@H](N=[N+]=[N-])[C@@H](CO)O2)c(=O)[nH]c1=O | inactive | 
61 | CC[C@@H]1C[C@H](N(Cc2cc(C(F)(F)F)cc(C(F)(F)F)c2)C(C)=O)c2cc(C(F)(F)F)ccc2N1C(=O)OC(C)C | inactive | 
62 | O=C(O)c1ccccc1C(=O)OCc1ccccc1 | inactive | 
63 | CCCCOC(=O)c1ccc(O)cc1 |  | 56.7 µM (active)
64 | COc1cccc([C@H](O)C2CCN(CCc3ccc(F)cc3)CC2)c1OC |  | 35.7 µM (active)
